Compound activity (PubChem BioAssay)
A549 viability: A549 cytotoxicity, counter-screen for Nrf2 inhibitors | 390,000 tested, 0.16% active | A549 ARE-Fluc cells, CellTiter-Fluor viability, 18-24 h | AID 504648 | Potency, µM (highest dose often 46 µM), inactives show at the top dose activity change, negative = cytotoxicity, actives largely listed as inhibitors; further: potency means the concentration at half of the fitted maximal effect; on the % scale 0 is the no-effect control and ±100 the full control effect
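A549 ARE_Fluc cells in 5% FBS OPTI-MEM were exposed to compounds in concentration-response for 18-24 h at 37 deg C. Viability was read by CellTiter-Fluor fluorescence (Ex 405/Em 525) after 30 min, before the luciferase read.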
Nrf2 inh: blocks Nrf2 signaling; AID 504444; Potency, µM (doses to about 46 µM), without a hit: at the top dose activity change, negative = inhibition, hits mostly inhibitors; 360,000 tested, 2.1% active; A549 ARE-Fluc reporter, luciferase luminescence, 18-24 h; further: potency means the concentration at half of the fitted maximal effect; on the % scale 0 is the no-effect control and ±100 the full control effect; nearly all actives have a fitted effect of over 60% in size
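A549 ARE_Fluc cells (5000/well, 5% FBS OPTI-MEM) pre-incubated 2 h, then treated with compounds 18-24 h at 37C/5% CO2 in concentration-response. CellTiter-Fluor viability read first; BugLite luciferase luminescence after 15 min at room temperature gives Nrf2 activity.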
IDH1 R132H inh: inhibitors of human mutant IDH1 R132H; O75874; IDH1-R132H enzyme, NADPH consumption, diaphorase/resazurin fluorescence; Potency, µM (series often up to 76.6 µM), for inactives: at the highest dose activity change, negative = inhibition, actives largely listed as inhibitors; 390,000 tested, 0.093% active; AID 602179; further: potency means the concentration at half of the fitted maximal effect; on the % scale 0 is the no-effect control and ±100 the full control effect; nearly all actives have a fitted effect of over 65% in size
Target sequence (O75874 whole entry R132H, stated change not applied): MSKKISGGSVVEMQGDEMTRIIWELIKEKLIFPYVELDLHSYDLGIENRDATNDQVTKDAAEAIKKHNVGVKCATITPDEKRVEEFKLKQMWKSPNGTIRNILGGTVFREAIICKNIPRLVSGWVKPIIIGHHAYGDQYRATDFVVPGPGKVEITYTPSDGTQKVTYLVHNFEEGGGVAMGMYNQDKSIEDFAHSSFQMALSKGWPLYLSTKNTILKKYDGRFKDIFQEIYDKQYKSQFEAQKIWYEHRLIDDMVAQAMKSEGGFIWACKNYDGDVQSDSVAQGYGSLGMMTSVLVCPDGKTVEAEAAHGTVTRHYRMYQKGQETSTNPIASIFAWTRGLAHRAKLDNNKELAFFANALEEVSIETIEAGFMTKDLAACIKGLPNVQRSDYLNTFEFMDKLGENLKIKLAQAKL
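IDH1-R132H (0.5 ug/mL dispensed) in pH 7.5 Tris buffer was preincubated 30 min with compound, then given a substrate mix of 0.016 mM NADPH and 2 mM alpha-KG for 80 min at room temperature; remaining NADPH was read by diaphorase/resazurin fluorescence.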
Giardia killer: Giardia lamblia killing. Giardia lamblia trophozoite viability. activity change, % at 7.66 µM, hits read low. 340,000 tested, 0.15% active. AID 540267; in the data active means activity change below about -80%; inconclusive means between about -30% and that limit;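 further: parasites exposed to compound for two days anaerobically before the ATP read; on the % scale 0 is the no-effect control and ±100 the full control effect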
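Anaerobic 48 hrs incubation at 37 deg C of 100 trophozoites/well with test compounds; ATPLite 1-Step luminescence, 15-30 min RT, reports cellular ATP as viability.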
Nrf2 activator: activators of Nrf2 (ARE) signaling. AREc32 ARE-luciferase reporter (MCF7-derived line), luminescence, 24 h. Potency, µM (titrated, usually from 46.1 µM), inactives show top-dose activation, most hits filed as activators. 410,000 tested, 0.31% active; further: potency means the concentration at half of the fitted maximal effect; % of control where 0% means no effect; nearly all actives have a fitted effect of over 65% in size
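Luminescent ARE reporter assay in AREc32_Fluc cells: overnight plating at 37 deg C, 24 hr compound incubation, Steady-Glo added, 30 min RT before reading.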
Anesthetic bind: binds horse apoferritin like a general anesthetic | apoferritin/1-aminoanthracene competitive binding, fluorescence | Potency, µM (doses to about 77.5 µM), for inactives: at the top dose activity change, negative = displacement, hits mostly inhibitors | AID 485281 | 350,000 tested, 0.074% active; further: potency means the concentration at half of the fitted maximal effect; on the % scale 0 is the no-effect control and ±100 the full control effect; nearly all actives have a fitted effect of over 20% in size
Target sequence (P02791 2-175 limits assumed): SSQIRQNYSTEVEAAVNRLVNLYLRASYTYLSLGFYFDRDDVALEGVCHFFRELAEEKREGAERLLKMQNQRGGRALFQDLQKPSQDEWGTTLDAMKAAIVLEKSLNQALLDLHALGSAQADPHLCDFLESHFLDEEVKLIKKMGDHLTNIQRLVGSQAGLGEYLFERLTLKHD
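Apoferritin-based anesthetic binding model; compound displacement of fluorescent 1-AMA measured as endpoint fluorescence after 10 minutes at room temperature, scaled to free-ligand and complex controls.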
Starred values were filed as active, the others as inactive; ? = inconclusive; / = not tested or not shown. Only some compounds are listed: those with a hit (about 2.3% of all), similar ones and a draw of the others. Unless noted, the call rests on the fitted dose curve; in most records, active means well fitted curve in the direction sought with a large enough effect; inconclusive means small, poorly fitted or top-dose-only effect, or another doubt; inactive means no such curve, though single readings can be large; an effect the other way counts as inactive or inconclusive.

SMILES | A549 viability | Nrf2 inh | IDH1 R132H inh | Giardia killer | Nrf2 activator | Anesthetic bind
CCOc1cc(/C=N/O)ccc1OCc1ccc([N+](=O)[O-])cc1 | 15.9% | 15.1% | 15.8% | 3.4 | 0.5% | -5.3%
CC1(C(=O)O)CCCN(C(=O)c2ccc(OC(F)F)cc2)C1 (stereo unspecified) | / | / | / | / | 0.5% | /
COCCN(Cc1cc2c(C)cc(C)cc2nc1Cl)C(=O)c1ccccc1F | ? | 18.4µM* | -2.7% | 2.8 | -0.8% | -3.0%
CC(=O)CSc1nc2ccc(Nc3nc(N4CCOCC4)nc(N4CCOCC4)n3)cc2s1 | / | -16.7% | -3.3% | -13.1 | 11.4% | -14.6%
CC1(C(=O)Nc2cccc(C(F)(F)F)c2)Cc2ccccc2C(=O)O1 (stereo unspecified) | 0.5% | -20.5% | -1.5% | / | 3.4% | 15.8µM*
O=C(COC(=O)C1(c2ccccc2F)CCCC1)NCc1cccs1 | -11.2% | 20.6µM* | -0.1% | 7.7 | -0.1% | -16.5%
O=C(Cc1ccc(Cl)cc1)Nc1ccc2oc(-c3ccc(F)cc3)nc2c1 | -0.5% | ? | -6.9% | / | 0.4% | 3.1%
COC(=O)c1c(NC(=O)Cc2coc3cc(C)cc(C)c23)sc2c1CCC2 | 0.7% | -9.6% | 37.5% | / | -1.1% | -4.3%
COc1ccc(Cn2c(SCc3ccc(C(=O)NC4CCCCC4)cc3)nc3ccncc32)cc1 | -5.1% | 13µM* | -6.1% | / | 6.6% | 84.2%
COc1ccccc1NC(=O)COc1ccccc1 | 5.2% | ? | 0.0% | -11.9 | 11.2µM* | -17.6%
O=C(O)CC1(CC(=O)NCc2ccc(C(F)(F)F)cc2)CCCCC1 | -3.2% | ? | -5.0% | 7.3 | 0.1% | -8.2%
COCCNC(=S)N1CCN(c2nc(-c3ccc(Cl)cc3)cs2)CC1 | 6.1% | ? | 0.6% | -5.8 | 3.6% | -8.9%
[N-]=[N+]=NC(c1ccccc1)C(NC(=O)c1cc(C(F)(F)F)cc(C(F)(F)F)c1)c1ccccc1 (stereo unspecified) | / | / | / | / | 2.8% | /
CN(C)c1ccc(C=c2c3ccccc3n3c2c2c([n+]3C)CCCC2)cc1 | 20.6µM* | 6.51µM* | 5.9% | -1.2 | -2.7% | /
Cc1cc(C)n2nc(SCC(=O)Nc3ccc(F)c(F)c3F)nc2n1 | -11.8% | 14.6µM* | -0.1% | -9.7 | -0.3% | /
CC1(C)Cc2c(C#N)c(N3CCCC3)nc(-c3ccco3)c2CO1 | / | / | / | / | / | 2.7%
CCOC(=O)C1CC(=NO)c2ccc(OC)c(OC)c2C1 (stereo unspecified) | / | / | 13.0% | / | -0.1% | /
CS(=O)(=O)c1sc2nc(-c3cccs3)cc(-c3ccccc3)c2c1N | -4.4% | -19.8% | 10.3% | -4.2 | 2.9% | -2.0%
CCCC(=O)N(CCc1ccc(OC)cc1)Cc1nc2ccccc2c(=O)[nH]1 | -8.3% | 23.1µM* | -0.8% | -0.7 | -0.6% | -18.2%
Cc1nc2nc(NC(=O)c3ccc(C(C)(C)C)cc3)[nH]n2c(=O)c1C | 1.6% | 23.5% | 29.8% | / | -1.0% | -0.2%
Cc1nn(C)c(C)c1Nc1ccc(N2C(=O)C3CC=CCC3C2=O)cc1[N+](=O)[O-] (stereo unspecified) | -17.4% | 20.6µM* | 5.9% | 3.6 | 4.8% | ?
O=C(Nc1ccc(C(F)(F)F)cc1)N1CCN(c2ccnc3cc(Cl)ccc23)CC1 | ? | 18.4µM* | 6.9% | 2.7 | 9.6% | ?
Cc1ccc2oc(-c3cccc(NC(=O)c4ccc(N5CCC(C)CC5)c([N+](=O)[O-])c4)c3)nc2c1 | 2.9% | 3.1% | 0.0% | / | -0.7% | 48.3%
O=[N+]([O-])c1ccc(Oc2ccc(/C=N/O)cc2)nc1 | -1.8% | -15.1% | 8.4% | -15.3 | 1.8% | -16.4%
O=C(c1noc2c1CCCCC2)N1CCN(c2ccc(Cl)cc2)CC1 | -0.5% | 8.2µM* | -10.6% | / | -0.6% | 5.9%
SMILES | A549 viability | Nrf2 inh | IDH1 R132H inh | Giardia killer | Nrf2 activator | Anesthetic bind
CC(=O)Nc1ccc(C2=NNC(=Nc3cccc(S(=O)(=O)N(C)C)c3)SC2)cc1 | -3.0% | ? | 41.4µM* | 24.8 | 13.3% | -19.2%
C/C(=N\NC(=O)c1ccc(CN(C)S(=O)(=O)c2ccc(C)cc2)cc1)c1ccc(OC(F)F)cc1 | -17.9% | 5.17µM* | 6.0% | -0.8 | 0.2% | 7.9%
O=S(=O)(Nc1cccc2cccnc12)c1ccccc1Br | -15.7% | ? | / | -1.2 | / | /
COc1ccccc1CNC(=S)NC1CCCCC1 | ? | 14.6µM* | -0.2% | -3.4 | 3.0% | -15.2%
COc1ccc2oc(C(=O)OCC(=O)NC3CCS(=O)(=O)C3)c(C)c2c1 (stereo unspecified) | / | / | 12.2% | / | 0.5% | /
CC(C)(C)N=C1NN=C(c2ccc(S(=O)(=O)N3CCCCC3)cc2)CS1 | -13.3% | ? | -0.9% | 7.2 | 4.8% | /
Cc1ccc(Nc2ccc3cc(S(=O)(=O)N4CCC(C)CC4)ccc3n2)c(Cl)c1 | -17.5% | -8.5% | -2.0% | / | -0.5% | 605.1%
Cc1cc(Nc2cccc(Cl)c2)c2ccccc2n1 | ? | 20.6µM* | 0.0% | -3.7 | -0.3% | -17.7%
O=[N+]([O-])c1ccc(O)c(/C=N/Nc2ccc(Cl)nn2)c1 | ? | 3.66µM* | -0.7% | 16.2 | -0.6% | -10.6%
COC(=O)c1ccc(NC(=O)c2ccc(CN3CCOCC3)cc2)cc1 | -5.2% | 9.2µM* | 2.8% | 6.4 | 0.1% | 0.6%
Cn1c(=O)c2c(c3ccccc31)OC(=O)CC2c1ccccc1 (stereo unspecified) | -6.5% | / | 3.1% | / | -0.6% | -6.1%
COc1ccccc1NC(=O)C1CCN(S(=O)(=O)c2ccc3c(c2)CC(C)N3C(C)=O)CC1 (stereo unspecified) | 9.2% | ? | 0.0% | -1.0 | -0.7% | -11.1%
Cc1ccc(NC(=O)C(=O)NCc2ccc(Cl)cc2)cc1 | -7.6% | 6.1% | 1.4% | / | 1.6% | -15.7%
Nc1cc(C(F)(F)F)ccc1S(=O)(=O)Nc1cccc2c1NCCC2 | ? | 18.9% | / | 2.4 | / | /
COc1ccc(C2c3c(ncn(Cc4ccccc4)c3=N)Oc3ccc4ccccc4c32)cc1OC (stereo unspecified) | -10.2% | 2.7% | / | / | / | /
Cc1ccc(S(=O)(=O)Nc2ccc(C(=O)N3CCCC3)cc2)cc1 | -1.2% | 0.5% | 2.9% | -13.0 | 0.4% | -17.1%
CS(=O)(=O)c1ncc(Cl)c(C(=O)N(Cc2ccc(Cl)cc2)Cc2ccco2)n1 | ? | 23.1µM* | 0.0% | / | -4.3% | -22.7%
C=C(C)C(=O)OCCOCC | / | / | / | / | / | 10.6%
CCOC(=O)[C@]12CCCC=C1N(Cc1cccc3ccccc13)C(=O)[C@H](CC(=O)NCCc1ccccc1OC)C2 | / | / | / | / | 4.7% | /
O=C(CSc1n[nH]c(=O)n1C1CC1)Nc1cc(Cl)ccc1Oc1ccccc1 | ? | 18.4µM* | 10.5% | 2.8 | -0.6% | -15.1%
